Experimental data taken from ChEMBL document CHEMBL4513216, “Probing the Open Global Health Chemical Diversity Library for Multistage-Active Starting Points for Next-Generation Antimalarials” (ACS Infect Dis, 2020).
Out of some 65,000 compounds screened, about 2,100 (3.2%) showed an effect of 50% or more. The median lay at about -52%. This is one part of a sample in which strong results are shown more often than they occur.

Tested on: Plasmodium falciparum
Experiment: Screen against P. falciparum Asexual Blood Stage (ABS), at 5uM
Assay type: functional, Dd2
Details: tested at 5 uM

Structure (SMILES) | INHIBITION [%]
CN(C)c1nc(N2CCCC2)nc2c1CCN(Cc1nccn1C)CC2 | 7.51
Cc1[nH]c(=O)[nH]c(=O)c1CN1CCCC(CCc2c(F)cccc2F)C1 (centres undefined) | -44.3
CCN1CCn2c(C)cnc2C12CCN(C(=O)C(C)C)CC2 | -51.6
Cc1cc(C)nc(NCCC(=O)NCCn2ccnc2C)n1 | -55.9
CCC(=O)N1CCCN(Cn2nc(C)c(Br)c2C)CC1 | -101
CN1CCN(C(=O)c2cnsn2)c2cc(F)ccc21 | -79.3
Cc1ccc(CS(=O)(=O)NCc2ccco2)cc1 | -31.4
CC(C)(C)n1cc(CNc2ccc(CNS(C)(=O)=O)cc2)cn1 | -25.8
CCCc1ncc(CN(CCOC)Cc2cccs2)cn1 | -70.2
N#Cc1cccc(S(=O)(=O)N2CCCCC2CCN2CCCC2)c1 (centres undefined) | -4
Cc1nc(C)c(CNC(=O)N2CCN(c3ccc(Cl)cn3)CC2)s1 | -49.6
CC(=O)N(Cc1ncc(C(C)C)o1)C1CCN(CC2CCC2)C1 (centres undefined) | -113
Cc1nc(C)c(C(=O)N2C[C@@H](C(=O)O)[C@H](C3CC3)C2)s1 | -75.7
COc1ccccc1N1CCC(CNS(=O)(=O)c2c(C)nn(C)c2C)C1 (centres undefined) | -22.2
COc1cccc(CN2C[C@@H]3COC[C@]3(COCc3ccncc3)C2)c1 | 33.5
CN(C)Cc1cn(CC2CCCN(c3nccc4occc34)C2)nn1 (centres undefined) | 60.5
CCOc1c(CNCCCn2ccnc2)cc(Cl)cc1OC | 66.5
O=C(c1cc(Cl)ccc1OC1CCN(C2CCCC2)CC1)N1CC(O)C1 | -96
Cc1nc(C)n(CC2CCCN2Cc2nc3ccccc3nc2C)n1 (centres undefined) | 31.2
Cc1noc(C2CCN(C(=O)c3ccc(NC4CC4)nc3)CC2)n1 | -9.68
COCc1ncc(CN2CC[C@@H](NC(=O)c3cccnc3)[C@H](O)C2)cn1 | -35.5
O=C(OCC1CCN(c2ccccc2)C1)c1cscn1 (centres undefined) | 0.13
Cc1noc(C)c1CN1CCN(CCN(C)C)c2ncccc2C1 | 23.7
c1ccc(COc2ccccc2CNC2CCc3ncnn3C2)cc1 (centres undefined) | 69.4
Cn1ccnc1CN1CCC2(CC(=O)N(c3ccsc3)C2)C1 (centres undefined) | -95.1
COc1ccccc1-c1ncc(CN2C[C@H](O)[C@@H](N3CCCC3)C2)s1 | 16.5
COc1cccc(-c2cc(CN)ccc2F)c1F | -77.3

Structure (SMILES) | INHIBITION [%]
c1cncc(OCc2n[nH]c3c2CN(Cc2cccs2)C3)c1 | -109
COc1ccc(CN2CCOCC3(CCN(C4CCOCC4)C3)C2)cc1 (centres undefined) | 61
CC1CN(Cc2ccccc2)CCCN1CCS(C)(=O)=O (centres undefined) | 39.2
CN(Cc1ccccn1)C(CO)c1cccc(Br)c1 (centres undefined) | -68.3
Fc1ccc(CC2CCN(Cc3cscn3)CC2)cc1 | 50.7
CC1=N[C@@]2(CC[C@@H]3CN(Cc4ccccc4F)C[C@@H]32)C(=O)N1CC1CC1 | 67.6
NC(=O)C1(c2cnccn2)CCCN1Cc1ccncc1 (centres undefined) | -58.5
CC(C)(CO)CCCNC(=O)NC1(c2cccc(F)c2)CC1 | -79.4
O=C(Cc1ccccc1Cl)NCCN1CCC(c2cccs2)CC1 | 63.6
Fc1ccc(CCC2CCCN(Cc3c[nH]cn3)C2)c(F)c1 (centres undefined) | 61.6
CCn1ccnc1CN(C)c1cc(C2CCCNC2)nc(C)n1 (centres undefined) | -33.9
CCCN1CCC(c2nc3ccc(-c4cccc(OC)c4)cn3n2)CC1 | -23.2
CNC(=O)c1cccc(CNC(C)c2ccc(F)cc2N(C)C)c1 (centres undefined) | -107
O=C(CCC(F)(F)F)N1CCCC2(CCC(=O)N(CC3CC3)C2)C1 (centres undefined) | -7.69
O=C(c1cscn1)N1CCCC2(CCN2Cc2cccc(F)c2)C1 (centres undefined) | 26.8
Cc1cccc(CN2CCc3c(COCC(=O)N(C)C)nn(C)c3C2)n1 | -107
Cc1nnc2ccc(N3CCC4(CCOC4)C3)nn12 (centres undefined) | -37.2
COC(=O)COc1cc(NCc2c(C)noc2C)c(Cl)cc1C | -49.6
COC(=O)NCCC(=O)NC(c1ccc(Cl)cc1)C(F)(F)F (centres undefined) | 63.6
Cc1occc1C(=O)N1CCC2(CCN(Cc3ccccn3)C2=O)C1 (centres undefined) | -30.7
Cc1cnc(NC(=O)c2csc(NC3CCCC3)n2)s1 | -86.7
CC(NCc1cnc(N2CCOCC2)nc1)c1ccc(Cl)s1 (centres undefined) | -25.9
O=C(N[C@@H]1CNCCC[C@H]1O)c1ccc(OCCN2CCCC2)cc1 | -65.9
COc1ccc(NC2CCCN(Cc3cnc(N(C)C)s3)C2)cc1OC (centres undefined) | -54.2
Cc1ccc2c(n1)N(CCN(C)C)CCN(Cc1c(C)noc1C)C2 | 63.1
Cc1cccc(CN2CCC3(CC2)NC(=O)CC3c2ccccc2)n1 (centres undefined) | -3.5
Cc1cc(CN(C)Cc2ccccc2N2CCCCC2)n[nH]1 | 67.5
